# Hits are enriched below; roughly 11% of the tested compounds scored in any of these assays.
# Pf growth 48h: P. falciparum growth inhibition at 48 hours (one generation); P. falciparum luciferase growth in erythrocytes, 48 h; Potency, µM (doses to about 28.7 µM), for the others: at the top dose activity change, negative = inhibition, hits mostly inhibitors; hit rate 5.9% among 310,000; note: % is set by controls: 0 for no effect and ±100 for the full control effect
#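 Erythrocytes infected with P. falciparum carrying an integrated firefly luciferase reporter (2% hematocrit, 0.1% parasitemia final) were exposed to compounds in RPMI 1640 with 0.5% Albumax at 37 C, 5% CO2. Growth inhibition was scored as reduced luminescence.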
# VACV mCherry inh: inhibitors of vaccinia virus infection (mCherry reporter signal). Potency, µM (doses to about 36.5 µM), for inactives: at the top dose activity change, negative = inhibition, actives largely listed as inhibitors. Vaccinia virus mCherry reporter infection, fluorescence. hit rate 0.63% among 310,000; calls by dose curve; tested in A549 cells; note: % is set by controls: 0 for no effect and ±100 for the full control effect; nearly all actives have a fitted effect of over 35% in size
# Pf growth 96h: P. falciparum growth inhibition at 96 hours. P. falciparum luciferase reporter growth, 96 h. Potency, µM (highest dose often 28.7 µM), for the others: top-dose activity change, negative = inhibition, usual class: inhibitors. hit rate 6.9% among 320,000. AID 504834; note: % is set by controls: 0 for no effect and ±100 for the full control effect
#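 Compounds incubated with erythrocytes infected by luciferase-expressing P. falciparum (2% hematocrit, 0.05% parasitemia final) for 96 hours, 37 C in 5% CO2. Growth inhibition scored as decreased luciferase luminescence.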
# HCV inhibitor: blocks hepatitis C virus | Huh7.5.1 HCVcc-Cre infection, luciferase reporter, 44 h | Potency, µM (highest dose often 41.8 µM), for inactives: at the highest dose activity change, negative = inhibition, hits mostly inhibitors | hit rate 3.4% among 340,000; note: % is set by controls: 0 for no effect and ±100 for the full control effect
#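 Reporter virus HCVcc-Cre (~0.5 moi) infects cells exposed to compound; seeding density 1,000 cells/well with 4 h settling beforehand. Luminescence, 15 sec read, taken 44 h post-infection following a 15 min RT substrate incubation.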
# NS1 function inh: influenza NS1 inhibition; hit rate 0.4% among 270,000; Potency, µM (top dose mostly 46.1 µM), for the others: at the highest dose activity, positive = more growth; calls by dose curve; note: actives are rising curves; nearly all actives have a fitted effect of over 50% in size
#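 S. cerevisiae expressing influenza A NS1, grown in glucose, washed, then diluted 1:100 into pH 6.0 -URA galactose medium with 23 nl compound. Growth recovery read as OD600; NS1-free strain serves as control.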
# VACV Venus inh: vaccinia inhibition (Venus reporter). AID 720580. Potency, µM (top dose mostly 36.5 µM), inactives show at the top dose activity change, negative = inhibition, usual class: inhibitors. hit rate 0.46% among 330,000. Vaccinia virus Venus reporter expression, fluorescence; calls by dose curve; tested in A549 cells; note: % is set by controls: 0 for no effect and ±100 for the full control effect; nearly all actives have a fitted effect of over 30% in size
# * = called active by the depositor; i = inactive; ? = inconclusive; . = not tested or not shown; [ ] = dose if it differs, or a comment. Unless noted, calls come from the whole dose curve; as a rule, active = well fitted inhibition curve with a large enough effect; inconclusive = small, poorly fitted or top-dose-only effect, or another doubt; inactive = no such curve, though single readings can be large or run the other way. Potency is the fitted concentration of half-maximal effect.
SMILES,Pf growth 48h,VACV mCherry inh,Pf growth 96h,HCV inhibitor,NS1 function inh,VACV Venus inh
COc1ccc(C(C)(C)C)cc1NC(=O)c1c(C)noc1C,-4.2%,-12.2%,4.4%,1.8%,12.1%,-7.0%
Cc1cc2occ(CC(=O)NC3CCCc4ccccc43)c2cc1C (stereo not drawn),-1.0%,-8.9%,-6.3%,?,1.4%,-22.1%
Cc1cc(OCC(=O)Nc2sc3c(c2C#N)CC(C)(C)NC3(C)C)c(C(C)C)cc1Cl,13.1µM*,.,7.38µM*,3.16µM*,5.3%,.
CC1CCN(C(=O)Oc2ccccc2)CC1,16.6%,i,-17.1%,5.5%,-3.5%,3.2%
Clc1cccc(Nc2c3c(nc4ncnn24)CCC3)c1,9.28µM*,.,-28.8%,?,-4.4%,.
COc1cc(-c2noc(CCC(=O)Nc3cccnc3)n2)cc(OC)c1OC,?,.,?,-7.9%,-7.1%,-0.8%
Cc1cc(S(=O)(=O)NCC(C)C)ccc1OCC(=O)NCc1ccccn1,2.4%,.,.,-5.2%,-0.2%,.
CCOc1ccc(-c2c(C(=O)N/N=C/c3cccc(Br)c3)nnn2-c2nonc2N)cc1,?,.,2.94µM*,34.1%,9.3%,.
CCOc1ccc(C(=O)NCC2(c3ccccc3)CCOCC2)cc1,7.5%,.,23.8%,-2.5%,1.6%,.
CN(C)c1ccc(C(C(=O)NC2CCCCC2)N(Cc2ccco2)C(=O)c2snc(C(N)=O)c2N)cc1 (stereo not drawn),?,-14.6%,-12.4%,11.2µM*,-6.4%,-5.9%
Cc1ccccc1NC(=O)c1cccc(S(=O)(=O)N2CCOCC2)c1,21.0%,-20.7%,?,-20.9%,7.7%,-4.8%
OCCN1CCN(CCCc2c3c(cc4c2CCC4)CCC3)CC1,11.7µM*,i,11.7µM*,6.3%,-2.9%,-18.8%
CC(=O)NNC(=S)NC(=O)C(c1ccccc1)c1ccccc1,2.08µM*,.,?,?,-15.6%,.
COc1ccccc1-c1nc2c(c(SCC(=O)Nc3c(C)cc(C)cc3C)n1)Cc1c(CO)cnc(C)c1O2,.,-18.6%,.,.,.,-13.0%
CC(=NO)c1cc(Br)c2cccc3c2c1CC3,.,i,.,.,.,?
CCCN1C(=O)c2cc(C(=O)Nc3ccccc3CC)ccc2C1O (stereo not drawn),.,34.4%,10.4µM*,-12.1%,4.8%,-1.6%
CCN(CC)Cc1cc(NC2=NS(=O)(=O)c3ccccc32)ccc1OC(=O)c1ccccc1,?,-10.9%,9.28µM*,0.3%,0.7%,-5.8%
Nc1cccc(C#Cc2ccc3c(c2)C(=O)/C(=C/c2ccsc2)O3)c1,.,?,.,2.51µM*,.,-6.8%
O=C(NC1CCCCC1)C(c1cccs1)N(CCCN1CCOCC1)C(=O)c1ccc(-c2ccccc2)[nH]1 (stereo not drawn),1.65µM*,-22.8%,3.2%,?,-2.7%,-20.0%
Cc1ccc(-n2nnnc2SC(C(=O)c2c[nH]c3ccccc23)c2ccccc2)cc1 (stereo not drawn),?,-10.7%,1.47µM*,-2.5%,27.4%,-7.0%
CC(C)(C)NC(=O)C1CCN(S(=O)(=O)c2cccc3nsnc23)CC1,4.0%,.,15.8%,22.6%,3.7%,.
O=C(NNC(=O)C1CCCCC1)c1cnccn1,-3.7%,.,25.8%,30.2%,-6.5%,.
Cc1ccc(-c2nnn(CC(=O)N(CC(=O)NC3CCCC3)c3cnc4ccccc4c3)n2)o1,?,-15.4%,9.28µM*,0.6%,-5.4%,-12.3%
CCCCCn1nc(C)c(/C=N/NC(=O)c2ccoc2C)c1C,37.1%,-14.3%,-27.8%,?,-10.1%,-1.5%
CC(=O)c1ccc(-c2cc([C@H]3[C@H]4C=CC[C@@H](C)[C@@H]4C(=O)N3Cc3ccccc3)ccc2F)cc1,11.7µM*,-18.6%,?,-14.1%,11.9%,?

# Bioassay records (PubChem)
